Among the data in PubChem BioAssay are viability increase and viability values, retold here.

Results filed as inconclusive are left out. Activity calls are given as the source filed them.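 Rule for the calls, unless noted: active = viability increase at or above a cutoff of the median across tested compounds plus 3 SD (cut at about 8.5% in these data, passing the limit was not always enough); inconclusive = some gains above the cutoff, reason not given; inactive = the rest.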

The first experiment in a line: doxorubicin toxicity protection in MRP-1 cells – H69AR cells, CellTiter-Glo, duplicate, MRP-1 activator project, pilot screen (AID 807).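 Note: compound pretreatment 18-22 h then 72 h combined with doxorubicin; 0% = doxorubicin alone and 100% = vehicle without doxorubicin.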 To be noted: H69AR viability with doxorubicin, CellTiter-Glo luminescence; at 10 µM; stronger effect = higher value.
As for `COC(=O)c1ccsc1NC(=O)c1ccc(Cl)s1`, the viability increase is -6.51% (inactive).
On the same count and under the same terms, the value for `COC(=O)C1C(=O)c2c([nH]c(C(=O)OC3CCCCC3)c2C)CC1C` (stereo not given) was 2.69% (inactive); that for `Cc1cc(-c2nnco2)c(C)n1-c1ccc(F)cc1` was -2.15% (inactive).
Same read-out and setting: the value for `O=C1CCCCC(=O)N(c2ccccc2)c2ccccc21` was -3.3% (inactive); that for `CCOC(=O)N1CCN(C(=O)Cn2ncc3c2-c2ccccc2OC3)CC1` was -1.16% (inactive).
The same measure, in the same setting: under `COCc1cc(C)nc2sc3c(=O)n(Cc4ccco4)nnc3c12` stands -1.93% (inactive).
Consider `O=C1c2ccccc2C(=O)N1CCCc1nc2ccccc2c(=O)n1Cc1ccco1`, for which the viability increase is -1.68% (inactive).
For the molecule `CS(=O)(=O)c1ccc2nc(NC(=O)C3CCCCC3)sc2c1`, the viability increase was -7.36% (inactive).
On to `CC(=O)Oc1cccc(N2C(=O)C3CC=C(Cl)CC3C2=O)c1` (stereo not given), for which the viability increase was -0.7% (inactive).
On the same count and under the same terms, the value for `Cc1cccc(-n2ncc3c(N4CCC(C)CC4)ncnc32)c1` was 4.21% (inactive).
Consider `CCOc1ccc(C2c3c(oc4ccccc4c3=O)C(=O)N2c2ccc(C)cn2)cc1OC` (stereo not given), for which the viability increase is -4.09% (inactive).
Regarding `COc1ccc(N2C(=O)C(CC(=O)O)S/C2=C\C(C)=O)cc1` (stereo not given), the viability increase was -0.23% (inactive).
For `Cn1c(Cn2c(=O)sc3ccccc32)nnc1SCC(=O)NCc1ccccc1`, the viability increase is -0.73% (inactive).
For `O=C(CCNS(=O)(=O)c1cccc2nonc12)NCc1cccs1`, the viability increase was -1.88% (inactive).
The same measure, in the same setting: the value for `O=C(CN(Cc1ccc(F)cc1)S(=O)(=O)c1ccccc1)N1CCCCC1` was -2.51% (inactive).
`O=C1C2C(c3ccccc3)C=CC(c3ccccc3)C2C(=O)N1CCO` (stereo not given): the viability increase was -3.35% (inactive).
As to `COC(=O)c1cn(NC(=O)c2ccc3c(c2)OCO3)c(=O)c2ccccc12`, the viability increase was -2.75% (inactive).
Same read-out and setting: under `CCCCS(=O)CC(CS(=O)CCCC)OC(=O)c1ccccc1` (stereo not given) stands -1.89% (inactive); under `Cc1ccc(-n2c3c(cc(C(=O)N4CCN(C)CC4)c2=O)C(=O)CC(C)(C)C3)cc1`, 0.41% (inactive); under `CC(C)CCn1c(SCC(N)=O)nc2c1c(=O)n(C)c(=O)n2C`, 0.12% (inactive).
Regarding `CCOc1ccc(C(=O)NCc2ccncc2)cc1OCC`, the viability increase was -0.92% (inactive).
Still for that read-out and setting: under `COc1cc(OC)nc(NC(=O)C(C)C)n1` stands -0.57% (inactive); under `COc1ccc(NC(=O)c2c(NC(=O)CNCc3ccco3)sc3c2CCC3)c(OC)c1`, -1.44% (inactive); under `CC(=O)Nc1ccc(S(=O)(=O)N2CCN(c3ccc(C)c(Cl)c3)CC2)cc1`, 0.47% (inactive).
Same read-out and setting: the value for `Cn1c(Cn2c(=O)sc3ccccc32)nnc1SCC(=O)NCCc1ccccc1` was -0.09% (inactive); that for `CCOCCn1c(COc2ccccc2)nc2ccccc21` was -2.53% (inactive); that for `COc1ccc(COC(=O)C2=C(C)NC(=O)NC2c2ccc(O)c(OC)c2)cc1` (stereo not given) was 3.03% (inactive).
With `CCCOc1ccc(C2c3c(oc4cc(C)c(C)cc4c3=O)C(=O)N2CCCN2CCOCC2)cc1` (stereo not given), the viability increase is -2.28% (inactive).
Take `CCCCOC(=O)Nc1ccc(S(=O)(=O)Nc2cc(C)nc(C)n2)cc1`: the viability increase was -1.66% (inactive).
Regarding `O=S(=O)(NCCO)c1cccc2cccnc12`, the viability increase was -1.21% (inactive).
Same read-out and setting: under `CC(C)(C)C1(C)OC(C(N)=O)C(C(N)=O)O1` (stereo not given) stands 0.03% (inactive); under `COc1ccc(-c2cn3c(C)c(C(=O)N4CCN(c5ccccc5)CC4)sc3n2)cc1`, -1.3% (inactive).
In the case of `Cc1ccccc1OCC(O)Cn1c(NCCN(C)C)nc2c1c(=O)n(C)c(=O)n2C` (stereo not given), the viability increase is -1.92% (inactive).
Same read-out and setting: the value for `CCNc1nc(NCC)nc(-n2nc(C)cc2C)n1` was -0.22% (inactive); that for `Cc1nc2scc(-c3cccs3)c2c(=O)o1` was -1.96% (inactive).
`CC1COC2C(O1)N(S(C)(=O)=O)CCN2S(C)(=O)=O` (stereo not given): the viability increase is 0.34% (inactive).
`O=C(NCCN1C(=O)C2C3C=CC(C3)C2C1=O)NCc1ccccc1` (stereo not given): the viability increase was -0.69% (inactive).
On the same count and under the same terms, under `COC(=O)Cn1c(CCC(=O)O)ccc1-c1ccccc1` stands -0.49% (inactive); under `COC(=O)C1C2C=CC3(CN(c4ccc(Cl)c(F)c4)C(=O)C13)O2` (stereo not given), -1.28% (inactive); under `Cc1cnn(-c2ccc3nnc(-c4ccc(Br)cc4)n3n2)c1`, -4.96% (inactive).

The nature of a further experiment: viability of HCT116 without oncogenic beta-catenin – human colon tumor cells, pilot screen (AID 823;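 active = cell viability at or below a set limit in both duplicate runs, the limit being the all-compound median minus 4 SD, cut at about 23% in these data, passing the limit was not always enough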;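 note: 0% = wells killed by 20 µM Hyamine and 100% = untreated DMSO cell wells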). To be noted: HCT116 beta-catenin knockout viability, CellTiter-Glo, 60 h; at 10 µM; stronger effect = lower value.
Consider `COC(=O)c1ccsc1NC(=O)c1ccc(Cl)s1`, for which the viability was 94.7% (inactive).
In the case of `COC(=O)C1C(=O)c2c([nH]c(C(=O)OC3CCCCC3)c2C)CC1C` (stereo not given), the viability is 107% (inactive).
Still for that read-out and setting: under `Cc1cc(-c2nnco2)c(C)n1-c1ccc(F)cc1` stands 84.2% (inactive).
On the same count and under the same terms, the value for `O=C1CCCCC(=O)N(c2ccccc2)c2ccccc21` was 95.9% (inactive); that for `CCOC(=O)N1CCN(C(=O)Cn2ncc3c2-c2ccccc2OC3)CC1` was 102% (inactive); that for `COCc1cc(C)nc2sc3c(=O)n(Cc4ccco4)nnc3c12` was 100% (inactive).
The same measure, in the same setting: under `O=C1c2ccccc2C(=O)N1CCCc1nc2ccccc2c(=O)n1Cc1ccco1` stands 93.6% (inactive); under `CS(=O)(=O)c1ccc2nc(NC(=O)C3CCCCC3)sc2c1`, 72.2% (inactive).
Regarding `CC(=O)Oc1cccc(N2C(=O)C3CC=C(Cl)CC3C2=O)c1` (stereo not given), the viability is 89.6% (inactive).
On the same count and under the same terms, the value for `Cc1cccc(-n2ncc3c(N4CCC(C)CC4)ncnc32)c1` was 81.4% (inactive); that for `CCOc1ccc(C2c3c(oc4ccccc4c3=O)C(=O)N2c2ccc(C)cn2)cc1OC` (stereo not given) was 81.4% (inactive).
Turning to `COc1ccc(N2C(=O)C(CC(=O)O)S/C2=C\C(C)=O)cc1` (stereo not given), the viability was 98% (inactive).
In the case of `Cn1c(Cn2c(=O)sc3ccccc32)nnc1SCC(=O)NCc1ccccc1`, the viability was 99% (inactive).
`O=C(CCNS(=O)(=O)c1cccc2nonc12)NCc1cccs1`: the viability was 96.3% (inactive).
`O=C(CN(Cc1ccc(F)cc1)S(=O)(=O)c1ccccc1)N1CCCCC1`: the viability is 97.3% (inactive).
Still for that read-out and setting: under `O=C1C2C(c3ccccc3)C=CC(c3ccccc3)C2C(=O)N1CCO` (stereo not given) stands 94.7% (inactive); under `COC(=O)c1cn(NC(=O)c2ccc3c(c2)OCO3)c(=O)c2ccccc12`, 96.3% (inactive); under `CCCCS(=O)CC(CS(=O)CCCC)OC(=O)c1ccccc1` (stereo not given), 102% (inactive).
Still for that read-out and setting: the value for `Cc1ccc(-n2c3c(cc(C(=O)N4CCN(C)CC4)c2=O)C(=O)CC(C)(C)C3)cc1` was 101% (inactive).
With `CC(C)CCn1c(SCC(N)=O)nc2c1c(=O)n(C)c(=O)n2C`, the viability is 103% (inactive).
On to `CCOc1ccc(C(=O)NCc2ccncc2)cc1OCC`, for which the viability is 92.9% (inactive).
Same read-out and setting: under `COc1cc(OC)nc(NC(=O)C(C)C)n1` stands 104% (inactive).
On the same count and under the same terms, under `COc1ccc(NC(=O)c2c(NC(=O)CNCc3ccco3)sc3c2CCC3)c(OC)c1` stands 88.7% (inactive); under `CC(=O)Nc1ccc(S(=O)(=O)N2CCN(c3ccc(C)c(Cl)c3)CC2)cc1`, 98.3% (inactive).
Take `Cn1c(Cn2c(=O)sc3ccccc32)nnc1SCC(=O)NCCc1ccccc1`: the viability was 100% (inactive).
Still for that read-out and setting: the value for `CCOCCn1c(COc2ccccc2)nc2ccccc21` was 83.8% (inactive); that for `COc1ccc(COC(=O)C2=C(C)NC(=O)NC2c2ccc(O)c(OC)c2)cc1` (stereo not given) was 93.1% (inactive); that for `CCCOc1ccc(C2c3c(oc4cc(C)c(C)cc4c3=O)C(=O)N2CCCN2CCOCC2)cc1` (stereo not given) was 81.9% (inactive).
Same read-out and setting: under `CCCCOC(=O)Nc1ccc(S(=O)(=O)Nc2cc(C)nc(C)n2)cc1` stands 95.8% (inactive); under `O=S(=O)(NCCO)c1cccc2cccnc12`, 94% (inactive).
For `CC(C)(C)C1(C)OC(C(N)=O)C(C(N)=O)O1` (stereo not given), the viability is 98.2% (inactive).
Take `COc1ccc(-c2cn3c(C)c(C(=O)N4CCN(c5ccccc5)CC4)sc3n2)cc1`: the viability is 101% (inactive).
In the case of `Cc1ccccc1OCC(O)Cn1c(NCCN(C)C)nc2c1c(=O)n(C)c(=O)n2C` (stereo not given), the viability is 93.5% (inactive).
On the same count and under the same terms, under `CCNc1nc(NCC)nc(-n2nc(C)cc2C)n1` stands 100% (inactive); under `Cc1nc2scc(-c3cccs3)c2c(=O)o1`, 95.8% (inactive).
Consider `CC1COC2C(O1)N(S(C)(=O)=O)CCN2S(C)(=O)=O` (stereo not given), for which the viability is 99.3% (inactive).
Still for that read-out and setting: under `O=C(NCCN1C(=O)C2C3C=CC(C3)C2C1=O)NCc1ccccc1` (stereo not given) stands 102% (inactive); under `COC(=O)Cn1c(CCC(=O)O)ccc1-c1ccccc1`, 102% (inactive); under `COC(=O)C1C2C=CC3(CN(c4ccc(Cl)c(F)c4)C(=O)C13)O2` (stereo not given), 94.6% (inactive).
Same read-out and setting: the value for `Cc1cnn(-c2ccc3nnc(-c4ccc(Br)cc4)n3n2)c1` was 85.9% (inactive).
